Measurements taken from PubChem BioAssay (NCI).
The panel holds about 83,000 compounds, 20% with a hit somewhere; the sample as a whole holds those more often.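 Single-dose data. Exposure time 48 hours. Values below 10 considered active.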 Calls of active or inactive are those of the source.

Assays:
Assay in all cases: NCI-60 one-dose screen, 48 h (100 = growth as untreated, 0 = no growth, -100 = all killed)
Conditions in all cases: 10 µM unless noted
[1] = test system: HCT-15 colon
[2] = test system: HT29 colon
[3] = test system: SNB-75 CNS
[4] = test system: U251 CNS
[5] = test system: PC-3 prostate
[6] = test system: SK-MEL-5 melanoma
[7] = test system: UACC-62 melanoma
[8] = test system: LOX IMVI melanoma
[9] = test system: SK-MEL-28 melanoma

Measured: growth

Cc1ccc(SCN2CCN(c3cccc(Cl)c3)CC2)cc1
inactive: [1] 93.1% | [2] 110% | [3] 85.4% | [4] 89.1% | [5] 101% | [6] 93.7% | [7] 89% | [8] 81.6% | [9] 120%

O=C(O)c1ccc2c(c1Sc1ccccc1)C(=O)c1ccccc1C2=O
inactive: [1] 109% | [2] 96% | [3] 78.1% | [4] 103% | [5] 88.3% | [6] 93.6% | [7] 87.5% | [8] 89.5% | [9] 139%

COc1nc2c(cc1S(=O)(=O)c1ccccc1)CCc1c-2cnn1Cc1ccccc1
inactive: [1] 43.1% | [2] 13.9% | [3] 72.1% | [4] 48.1% | [5] 38.3% | [6] 34.7% | [7] 52% | [8] 65.9% | [9] 92.3%

N#Cc1c(N)nc(N)nc1Nc1ccc(Br)cc1
inactive: [1] 103% | [2] 93.9% | [3] 96.8% | [4] 96.9% | [5] 79.1% | [6] 89.6% | [7] 86.4% | [8] 92.4% | [9] 110%

COC(=S)SCN(CSC(=S)OC)c1ccc(Cl)cc1
inactive: [1] 86.3% | [2] 102% | [3] 58.9% | [4] 90.9% | [5] 99.3% | [6] 83.6% | [7] 58% | [8] 73.4% | [9] 102%

Cc1ccc2c(c1)O/C(=C\c1cccc(OCC(=O)c3ccccc3)c1)C2=O
inactive: [1] 69.8% | [2] 118% | [3] 93.4% | [4] 96.5% | [5] 358% | [6] 87.3% | [7] 66.1% | [8] 101% | [9] 110%

CC1CN(Cc2ccco2)C(=S)N(c2ccccc2)C1=O (stereo unspecified)
inactive: [1] 98.2% | [2] 93.4% | [3] 62.2% | [4] 93.4% | [5] 86.5% | [6] 100% | [7] 93.2% | [8] 94.1% | [9] 102%

CCNS(=O)(=O)c1ncnc2nc[nH]c12
inactive: [1] 94.3% | [2] 114% | [3] 122% | [5] 85.2% | [6] 113% | [7] 94.7% | [8] 22% | [9] 143%
active: [4] -14%

Cc1cc2cc3cc(C)c(N(C)C)cc3nc2cc1N(C)C
active: [5] 4.41%
inactive: [1] 71.6% | [2] 15.9% | [3] 26.6% | [4] 15.4% | [6] 28.5% | [7] 58.5% | [8] 24% | [9] 40.6%

CCOC(=O)C(C#N)C1CCCCC1 (stereo unspecified)
inactive: [1] 95.9% | [2] 108% | [3] 97.9% | [4] 93.8% | [5] 80.7% | [6] 103% | [7] 75.6% | [8] 92.4% | [9] 108%

CCC(=O)OCc1cccc(OC)c1
inactive: [1] 92.2% | [2] 90% | [3] 59.7% | [4] 93.2% | [5] 86.5% | [6] 104% | [7] 95.8% | [8] 92.1% | [9] 107%

O=C1C2CC=CCC2C(=O)N1CNc1ccc(Cl)cc1 (stereo unspecified)
inactive: [1] 89.6% | [2] 96.3% | [3] 78.2% | [4] 94.1% | [5] 76.9% | [6] 95% | [7] 62.7% | [8] 77% | [9] 109%

CCCCCCCCCCCCCC1=NCCN1CCO
inactive: [1] 47.2% | [2] 10.1% | [3] 150% | [4] 50.8% | [5] 31.6% | [6] 81.8% | [7] 93.5% | [9] 115%
active: [8] -52.8%

CCc1ccc(C(c2ccc(CC)cc2)C(Cl)(Cl)CCl)cc1
inactive: [1] 89.7% | [2] 76.8% | [3] 80.6% | [4] 89% | [5] 80.5% | [6] 90% | [7] 88.2% | [8] 93.6% | [9] 92.4%
